# Experimental data from PubChem BioAssay.
# Activity calls are given as the source filed them.
# Legend:
# [1] = small molecules captured by biotinylated probe aFSTL3 – biochemical, small-molecule microarray, fluorescence 635/667, stem cell growth factor project, primary screen (AID 1064); conditions: higher = more signal;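 also: measures binding of the biotinylated anti-FSTL3 antibody to printed compounds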
# [2] = binders from COS7 lysate, DM2A8 probe, primary screen, torsin A project, cell lysate, small-molecule microarray, fluorescence 635/667 (AID 1065); conditions: higher = more signal, COS7 lysate expressing mutant human TOR1A
# [3] = small molecules captured by biotinylated probe aFGF2 – biochemical, small-molecule microarray, fluorescence 635/667, stem cell growth factor project, primary screen (AID 1067); conditions: higher = more signal;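 also: measures binding of biotinylated aFGF2 protein to printed compounds on slides; z-score merges feature fluorescence and signal-to-noise across triplicate slides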
# [4] = small molecules captured by biotinylated probe aFGF10 – biochemical, small-molecule microarray, fluorescence 635/667, stem cell growth factor project, primary screen (AID 1071); conditions: higher = more signal;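 also: score merges 667 nm spot intensity and signal to noise from triplicate slides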
# [5] = biological target: Neurogenic locus notch homolog protein 2 (Homo sapiens) (UniProt Q04721); assay: small molecules binding Notch2 protein – biochemical, small-molecule microarray, 635 nm fluorescence, stem cell growth factors, primary screen (AID 1073); conditions: higher = more signal
# [6] = biological target: Pro-neuregulin-1, membrane-bound isoform (Homo sapiens) (UniProt Q02297); assay: small molecules binding neuregulin-1 protein – biochemical, small-molecule microarray, fluorescence 635/667, psychiatric disease protein project, primary screen (AID 1075); conditions: NRG1 binding, 635 nm fluorescence, higher = more signal;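 also: score combines 667 nm spot fluorescence with signal to noise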
# Sequence of Pro-neuregulin-1, membrane-bound isoform (Homo sapiens) (Q02297 whole entry, looked up, the tested form may be a part, canonical isoform): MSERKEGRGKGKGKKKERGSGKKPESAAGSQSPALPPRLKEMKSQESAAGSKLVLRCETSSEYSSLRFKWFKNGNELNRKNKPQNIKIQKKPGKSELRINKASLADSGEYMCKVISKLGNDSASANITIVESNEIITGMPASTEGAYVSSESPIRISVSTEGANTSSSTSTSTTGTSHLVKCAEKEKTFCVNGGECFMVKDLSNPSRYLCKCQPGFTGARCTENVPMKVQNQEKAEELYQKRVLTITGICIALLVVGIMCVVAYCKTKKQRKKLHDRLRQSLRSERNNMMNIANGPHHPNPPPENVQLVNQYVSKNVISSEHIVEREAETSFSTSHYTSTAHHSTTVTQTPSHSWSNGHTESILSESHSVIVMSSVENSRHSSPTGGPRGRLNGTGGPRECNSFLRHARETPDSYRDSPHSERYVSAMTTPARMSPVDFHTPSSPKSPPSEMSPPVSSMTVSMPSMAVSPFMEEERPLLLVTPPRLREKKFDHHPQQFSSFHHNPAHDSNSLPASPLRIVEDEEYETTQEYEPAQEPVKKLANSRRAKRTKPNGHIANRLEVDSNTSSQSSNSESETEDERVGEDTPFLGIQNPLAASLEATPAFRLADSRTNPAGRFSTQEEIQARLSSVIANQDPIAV
# [7] = system: Neuregulin-1 EGF-like domain; assay: small molecules binding NRG1 EGF domain – biochemical, small-molecule microarray, 635 nm fluorescence, primary screen (AID 1081); conditions: higher = more signal;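 also: binding of the protein to compounds printed on small-molecule microarray slides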
# [8] = FRG1 expression reporter modulators in myotubes – cell-based, C2C12 myotubes, firefly/Renilla luciferase, luminescence, FRG1 inhibition for FSHD, primary screen (AID 1084); conditions: FRG1 promoter luciferase, higher = more signal, called active from +8 up or from −8 down
# [9] = small molecules captured by biotinylated probe aFST – biochemical, small-molecule microarray, fluorescence 635/667, stem cell growth factor project, primary screen (AID 1086); conditions: higher = more signal;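 also: score merges 667 nm fluorescence with signal-to-noise of each printed compound spot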
# [10] = binders of probe aHhip on microarray, primary screen, stem cell growth factor project, biochemical, small-molecule microarray, fluorescence 635/667 (AID 1087); conditions: higher = more signal;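 also: score merges spot fluorescence at 667nm with spot signal to noise ratio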
# [11] = system: PRMT1 (protein arginine N-methyltransferase 1); assay: small molecules binding arginine methyltransferase PRMT1 – biochemical, small-molecule microarray, 635 nm fluorescence, primary screen (AID 1088); conditions: higher = more signal;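 also: binding of Prmt1 protein to compounds spotted on small-molecule microarray slides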
# [12] = growth effects on S. cerevisiae YJM789 – YJM789 clinical isolate, OD600, 24 h, basal, primary screen (AID 1089); conditions: higher = more signal, called active from +8 up or from −8 down;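 also: growth of clinical yeast isolate S. cerevisiae YJM 789 seeded 1000 cells per well; test concentration not given here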
# [13] = S. pombe growth modifiers, basal conditions – strain 972, OD600, 24 h, no modulator, primary screen (AID 1090);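 also: basal condition with compound alone and no growth modifier present; test concentration not given here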; conditions: S. pombe 972 growth, higher = more signal, called active from +8 up or from −8 down
# [14] = budding yeast growth modifiers under rapamycin – strain BY4716, OD600, 96 h, primary screen (AID 1091); also: test concentration not given here; conditions: S. cerevisiae BY4716 + rapamycin, higher = more signal, called active from +8 up or from −8 down
# [15] = biological target: Torsin-1A-interacting protein 2 (Homo sapiens) (UniProt Q8NFQ8); assay: small molecules binding lysate-expressed LULL1 – cell lysate, human LULL1 lysate, 635/667 nm fluorescence, primary screen (AID 1092); conditions: small-molecule microarray, hLULL1 lysate binding, 635 nm fluorescence; higher = more signal;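 also: probe is lysate of COS7 cells overexpressing human LULL1; score merges per-feature 667 nm fluorescence with signal-to-noise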
# Sequence of Torsin-1A-interacting protein 2 (Homo sapiens) (Q8NFQ8 whole entry, looked up): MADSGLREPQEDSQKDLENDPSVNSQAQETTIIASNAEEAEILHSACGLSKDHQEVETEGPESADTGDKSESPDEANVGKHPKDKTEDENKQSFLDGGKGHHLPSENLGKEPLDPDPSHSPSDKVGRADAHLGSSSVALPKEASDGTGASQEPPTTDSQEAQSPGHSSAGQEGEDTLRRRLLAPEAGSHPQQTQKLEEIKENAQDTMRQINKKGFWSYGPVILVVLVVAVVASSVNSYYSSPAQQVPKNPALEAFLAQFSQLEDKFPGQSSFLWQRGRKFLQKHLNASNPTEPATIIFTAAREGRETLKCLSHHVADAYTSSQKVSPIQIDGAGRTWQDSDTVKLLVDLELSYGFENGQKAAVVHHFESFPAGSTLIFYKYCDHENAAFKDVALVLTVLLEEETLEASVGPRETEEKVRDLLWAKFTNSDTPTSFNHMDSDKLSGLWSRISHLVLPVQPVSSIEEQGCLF
# [16] = optical density change of DRC41 E. coli – strain DRC41, OD650, 24 h, E. coli filamentation project, primary screen (AID 1093);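 also: MC1000 strain lacking acrAB efflux and sulA so SOS filamentation is blocked; test concentration not given here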; conditions: E. coli DRC41 growth, higher = more signal, called active from +8 up or from −8 down
# [17] = probe aLefty2 binding to arrayed compounds – biochemical, biotinylated probe, 635/667 nm fluorescence, primary screen (AID 1094); conditions: small-molecule microarray, higher = more signal;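 also: score merges spot fluorescence near 667 nm with spot signal-to-noise ratio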
# [18] = system: Noggin (protein binding on small-molecule microarray); assay: small molecules binding Noggin protein – biochemical, 635/667 nm fluorescence, primary screen (AID 1095); conditions: 635 nm fluorescence, higher = more signal;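 also: score merges 667 nm feature fluorescence with signal to noise over triplicate slides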
# [19] = biological target: Neurogenic locus notch homolog protein 3 (Homo sapiens) (UniProt Q9UM47); assay: small molecules binding NOTCH3 protein – biochemical, 635/667 nm fluorescence, primary screen (AID 1096); conditions: small-molecule microarray, 635 nm fluorescence, higher = more signal
# Sequence of Neurogenic locus notch homolog protein 3 (Homo sapiens) (Q9UM47 whole entry, looked up): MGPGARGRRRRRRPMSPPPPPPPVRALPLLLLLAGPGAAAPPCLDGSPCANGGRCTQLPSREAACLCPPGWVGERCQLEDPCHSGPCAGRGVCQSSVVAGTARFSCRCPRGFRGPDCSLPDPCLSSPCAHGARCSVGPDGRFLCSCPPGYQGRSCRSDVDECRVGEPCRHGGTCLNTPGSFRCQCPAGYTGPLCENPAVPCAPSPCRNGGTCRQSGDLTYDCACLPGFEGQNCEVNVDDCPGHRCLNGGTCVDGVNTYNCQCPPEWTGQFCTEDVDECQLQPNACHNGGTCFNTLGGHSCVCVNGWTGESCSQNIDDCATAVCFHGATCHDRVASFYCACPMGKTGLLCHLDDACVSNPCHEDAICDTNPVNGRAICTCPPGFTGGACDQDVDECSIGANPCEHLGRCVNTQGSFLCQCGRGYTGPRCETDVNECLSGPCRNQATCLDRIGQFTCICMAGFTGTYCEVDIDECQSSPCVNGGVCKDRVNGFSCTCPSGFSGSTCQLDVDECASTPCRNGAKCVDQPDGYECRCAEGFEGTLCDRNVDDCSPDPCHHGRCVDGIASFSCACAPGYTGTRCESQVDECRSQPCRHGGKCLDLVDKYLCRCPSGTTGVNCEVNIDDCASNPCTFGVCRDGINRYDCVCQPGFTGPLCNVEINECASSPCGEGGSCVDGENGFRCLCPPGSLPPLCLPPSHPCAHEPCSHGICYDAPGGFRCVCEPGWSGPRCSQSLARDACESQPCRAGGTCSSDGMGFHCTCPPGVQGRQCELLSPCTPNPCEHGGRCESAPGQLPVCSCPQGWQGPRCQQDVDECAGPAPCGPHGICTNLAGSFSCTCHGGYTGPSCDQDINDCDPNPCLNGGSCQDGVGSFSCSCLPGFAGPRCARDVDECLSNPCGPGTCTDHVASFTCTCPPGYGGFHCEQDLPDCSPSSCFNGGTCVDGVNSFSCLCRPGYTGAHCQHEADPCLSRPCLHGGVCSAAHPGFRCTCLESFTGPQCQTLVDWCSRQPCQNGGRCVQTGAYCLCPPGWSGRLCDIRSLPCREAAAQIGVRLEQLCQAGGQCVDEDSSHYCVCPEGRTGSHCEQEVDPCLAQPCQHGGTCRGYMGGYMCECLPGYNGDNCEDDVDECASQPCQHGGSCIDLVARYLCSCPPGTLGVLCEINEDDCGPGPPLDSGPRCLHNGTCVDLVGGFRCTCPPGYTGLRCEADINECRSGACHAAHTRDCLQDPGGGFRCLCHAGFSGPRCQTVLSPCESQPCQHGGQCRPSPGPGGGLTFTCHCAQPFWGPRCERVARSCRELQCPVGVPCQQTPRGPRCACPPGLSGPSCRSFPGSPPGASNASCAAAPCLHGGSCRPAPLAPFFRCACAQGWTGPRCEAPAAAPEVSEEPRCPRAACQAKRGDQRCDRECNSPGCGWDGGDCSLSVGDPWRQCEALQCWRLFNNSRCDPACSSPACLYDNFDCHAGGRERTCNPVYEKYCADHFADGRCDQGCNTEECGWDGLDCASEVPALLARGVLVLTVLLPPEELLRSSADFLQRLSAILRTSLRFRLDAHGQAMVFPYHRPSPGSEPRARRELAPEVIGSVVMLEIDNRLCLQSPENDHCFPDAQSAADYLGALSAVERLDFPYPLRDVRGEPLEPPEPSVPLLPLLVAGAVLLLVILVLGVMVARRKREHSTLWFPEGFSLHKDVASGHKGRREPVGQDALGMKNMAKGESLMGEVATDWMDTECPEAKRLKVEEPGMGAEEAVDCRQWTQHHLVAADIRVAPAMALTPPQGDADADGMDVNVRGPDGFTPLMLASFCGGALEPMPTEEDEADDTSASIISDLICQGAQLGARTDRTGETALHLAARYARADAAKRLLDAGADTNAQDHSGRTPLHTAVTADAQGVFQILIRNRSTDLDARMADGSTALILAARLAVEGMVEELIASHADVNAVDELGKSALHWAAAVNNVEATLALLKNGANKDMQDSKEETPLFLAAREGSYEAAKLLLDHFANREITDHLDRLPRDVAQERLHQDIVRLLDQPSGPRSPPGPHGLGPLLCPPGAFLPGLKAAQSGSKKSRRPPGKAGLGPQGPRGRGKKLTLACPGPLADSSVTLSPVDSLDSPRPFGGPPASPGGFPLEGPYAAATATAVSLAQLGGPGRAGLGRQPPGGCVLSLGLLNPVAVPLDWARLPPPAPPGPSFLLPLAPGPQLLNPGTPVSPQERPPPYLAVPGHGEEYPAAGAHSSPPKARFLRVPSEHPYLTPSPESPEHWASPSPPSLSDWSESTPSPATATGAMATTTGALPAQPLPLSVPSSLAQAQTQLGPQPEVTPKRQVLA
# [20] = probe aEGFR binding to arrayed compounds – biochemical, biotinylated probe, 635/667 nm fluorescence, primary screen (AID 1097); conditions: small-molecule microarray, higher = more signal;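 also: probe is a biotinylated anti-EGFR antibody binding compounds printed on slides; score combines fluorescence near 667 nm and signal to noise of each spot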
Structure (SMILES),composite z-score [1],composite z-score [2],composite z-score [3],composite z-score [4],composite z-score [5],composite z-score [6],composite z-score [7],z-score [8],composite z-score [9],composite z-score [10],composite z-score [11],z-score [12],z-score [13],z-score [14],composite z-score [15],z-score [16],composite z-score [17],composite z-score [18],composite z-score [19],composite z-score [20]
CC(C)c1ccc(NN2C(C(O)c3ccccc3)C=CC3C(=O)N(c4ccccc4)C(=O)C32)cc1 (stereo not given),0.744,0.141,0.117,0.885,1.42,0.905,0.793,1.47 (inactive),1.13,-0.265,0.787,1.54 (inactive),-0.0469 (inactive),0.209 (inactive),2.88,-0.213 (inactive),0.142,-0.621,1.11,0.198
CC(C)c1ccc(NN2C(C(O)C3=C[C@H]4C[C@@H](C3)C4(C)C)C=CC3C(=O)N(c4ccccc4)C(=O)C32)cc1 (stereo not given in full),0.481,0.357,0.0301,0.605,1.16,1.74,0.885,-1.01 (inactive),0.907,-0.302,1.32,0.191 (inactive),-0.0249 (inactive),0.264 (inactive),2.6,-0.661 (inactive),0.363,0.501,1.08,0.114
COC(=O)[C@@]1(Cc2ccc(OC)cc2)[C@@H]2[C@@H](CC(=O)[C@H]2CC(=O)C(=O)N(C)C)CN1C(=O)c1ccccc1,2.09,0.496,0.81,1.2,1.78,1.69,1.06,-0.224 (inactive),2.67,0.357,0.707,-0.0616 (inactive),1.61 (inactive),3.34 (inactive),3.24,-0.163 (inactive),1.11,-0.458,1.01,0.766
O=C1c2ccccc2[C@@]2(Cc3ccccc3N(CC(F)(F)F)C2=O)[C@H](c2ccc(CO)cc2)N1Cc1ccccc1,0.386,0.0025,-0.124,0.316,-0.661,0.0876,-0.533,0.605 (inactive),-0.0539,-0.129,0.349,0.633 (inactive),-0.269 (inactive),-1.49 (inactive),-0.117,-1.91 (inactive),-0.147,0.666,-0.242,-0.177
C=C(C(=O)CC[C@H](OC(=O)c1ccccc1-c1ccccc1C(=O)O)c1ccc(OCCO)cc1)C(C)C,-0.525,0.166,0.0033,0.13,0.214,1.76,1.26,1.72 (inactive),0.239,-0.0994,1.51,-1.2 (inactive),-0.788 (inactive),-1.28 (inactive),3.04,0.438 (inactive),-0.135,0.779,0.241,0.0675
O=C(N1CCOCC1)[C@]1(CCS(=O)(=O)c2ccccc2)N=C(c2ccc(OCCCO)cc2)O[C@@H]1c1ccccc1,0.217,2.19,-0.0667,0.479,1.22,1.94,1.3,-1.49 (inactive),1.31,-0.0994,1.45,0.825 (inactive),0.778 (inactive),2.98 (inactive),3.26,1.14 (inactive),0.227,0.0673,1.08,0.0727
COC(=O)[C@@]1(Cc2ccc(F)cc2)[C@H]2c3cc(C(=O)N(C)C)n(CCF)c3C[C@H]2CN1C(=O)c1ccccc1,0.267,0.0612,0.131,0.623,1.22,1.83,1.06,-1.3 (inactive),0.329,0.0274,-0.0162,-2.02 (inactive),0.287 (inactive),-0.318 (inactive),2.35,1.25 (inactive),0.265,0.104,-0.0282,-0.0896
C=CCNC(=O)[C@H]1[C@@H]2C(=O)O[C@@H](c3ccccc3)[C@@H](c3ccccc3)N2[C@@H](c2ccc(O)cc2)[C@]12C(=O)Nc1ccc(C#CCC(C(=O)OC)C(=O)OC)cc12,-0.102,-0.0975,-0.0878,0.0813,0.136,0.0652,1.19,-0.32 (inactive),0.0765,-0.261,0.526,0.357 (inactive),-0.213 (inactive),-0.836 (inactive),1.13,1.44 (inactive),-0.0478,0.614,-0.112,-0.102
COCCCNC(=O)[C@@]1(Cc2ccccc2I)c2ccccc2C(=O)N(Cc2ccccc2OC)[C@H]1c1ccc(CO)cc1,0.841,0.32,0.096,0.655,-1.09,1.3,1.3,-2.86 (inactive),-0.523,-0.195,1.56,0.634 (inactive),0.248 (inactive),1.07 (inactive),2.77,0.62 (inactive),-0.142,-1.22,-0.625,-0.331
CCCCC(=C=CC[C@H](O)c1cccc(OCCO)c1)C[C@H](O)c1cc(Cl)cc(Cl)c1O,-0.288,-0.027,-0.0376,0.526,-0.107,0.665,0.616,-1.64 (inactive),0.137,-0.197,1.53,0.59 (inactive),-1.71 (inactive),0.102 (inactive),1.81,0.206 (inactive),0.206,0.999,0.883,-0.112
